Results published in PubChem BioAssay (EPA / NIEHS).
Calls of active or inactive are those of the source. How the source made its calls: active means hit-call score of the fitted dose curve at least 0.9, where 1 is the maximum; inactive means score below 0.9.

read-out: Glutamate-cysteine ligase regulatory (GCLM), GCLM (gene 2730); experiment: LTEA_HepaRG_GCLM: Life Technologies and Expression Analysis (LTEA) Assay for Glutamate-cysteine ligase regulatory (GCLM) using HepaRG (AID 2283500); settings: mRNA level, 48 h; actives raise or lower the signal
Experimental: LTEA_HepaRG is a cell based, multiplexed-readout assay that uses HepaRG, a human liver cell line, with measurements taken at 48 hours after chemical dosing on a 96-well plate.LTEA_HepaRG_GCLM is one of 102 assay component(s) measured in the LTEA HepaRG cell culture assay. It is a marker of Cell proliferation, survival, death.Data from the assay component LTEA_HepaRG_GCLM was analyzed into 1 endpoint. This assay endpoint, LTEA_HepaRG_GCLM, was analyzed with bidirectional fitting relative to DMSO as the negative control and baseline of activity. Using a type of inducible reporter, measures of mRNA induction for gain or loss-of-signal activity can be used to understand regulation of transcription factor activity. To generalize the intended target to other relatable targets, this assay endpoint is annotated to the ligase intended target family, where the subfamily is C-N ligase.
A total of 1060 chemcials from the ToxCast library were tested in eight-point concentration-response experiments. Cell culture and cytotoxicity assays were conducted at Thermo Fisher Scientific's Custom Services facility (Madison, WI). A single lot of human HepaRG cells (Thermo Fisher Scientific, Frederick, MD) was used for the cell culture experiments. 96-well format collagen type I coated plates of human HepaRG cells were prepared using established methods. Briefly, cryopreserved HepaRG cells were thawed, plated at a density of approximately 100,000 cells/well in HepaRG Thaw, Plate, and General Purpose media (HPRG770, Thermo Fisher Scientific), and incubated for 48 hours. 0.5% DMSO was selected as vehicle control to balance the requisite need of DMSO in HepaRG cultures to maintain differentiation (for example, baseline metabolism, proportions of hepatocytes vs. cholangiocytes), while enabling further hepatic receptor pathway activation (for example, PXR and CAR) in response to chemical exposure. 48 hours after plating, the culture medium was replaced with HepaRG Serum-Free Incudtion Media. Cells were exposed to each test chemical in duplicate and maintained in CO2 incubators for another 48 hours. Chemical plates were thawed to room temperature and 200x concentrations of treatment groups were prepared. 8-point conentration-reponse curves were made with the highest exposure at 100 uM, followed by half-log dilutions, all in 0.5% DMSO. Each test plate contained variouse controls, induction positive controls (1mM phenobarbital), cytotoxicity positive controls ([…] aflatoxin B1), vehicle controls (0.5% DMSO), and total lysis controls (0.5% DMSO). Cell morphology images were taken using an Essen IncuCyte FLR automated microscope, with six 96-well plates imaged in about 24 minutes. Images were captured and exported and JPEG files. Spent culture media was transfered to black-well plates for the LDH assay, and remaining media was sorted at -80 C for later use. Cells were treated with RLT buffer and frozen until shipped for gene expression analysis. Total RNA was isolated from the cell suspension in 75 uL of Buffer RLT (Qiagen, Germantown, MD 20874) by Quintiles/Expression Analysis (Durham, NC) using a custom isolation procedure. Total RNA from each plate well was transferred to a preamplification plate. Fluidigm's 96.96 Dynamic ArrayTM (Fluidigm, Amsterdam, the Netherlands) technology was used for gene expression analyses by quantitative reverse transcription polymerase chain reaction (qRT-PCR, performed by Quintiles/Expression Analysis, Durham, NC)89. Standard TaqManTM Assays (Applied Biosystems/ThermoFisher Scientific, Foster City, CA) were used to assess the expression of 93 genes selected based on their selectivity and sensitivity to important hepatic receptors known to be modulated by environmental chemicals; importance in human hepatocyte functionality; and hepatotoxicity. […]

SMILES | outcome | AC50
CC(C)(C)c1ccccc1O | inactive | 
Clc1cccc(Cl)c1 | inactive | 
Oc1c(Cl)cc(Cl)cc1Cl | inactive | 
COc1ccccc1N | inactive | 
OCCN(CCO)CCO | inactive | 
CN(C)C(=S)S | inactive | 
Clc1cccc(Cl)c1Cl | inactive | 
CCCCCCCCCCCCc1cccc(S(=O)(=O)O)c1 | inactive | 
O=C(N[C@H]1CN2CCC1CC2)c1ccc2c(c1)OCCO2 |  | 0.112 µM (active)
N#Cc1cccnc1 | inactive | 
Oc1cc(Cl)c(Cl)cc1Cl | inactive | 
CC(C)O.CC(C)O.OCCN(CCO)CCO.OCCN(CCO)CCO.[Ti] | inactive | 
O=C(O)C1(c2ccc3c(c2)OC[C@H](Cc2ccc(-c4ccccc4)cc2)[C@H]3O)CCCC1 | inactive | 
Cc1cc(C)cc(C)c1 | inactive | 
